PubChem BioAssay (NCI)
This is part of a sample that, as a whole, favours compounds with a hit. Of some 79,000 tested, about 15% had one in any assay. Unmarked numbers belong to inactive results. Active and inactive are the calls of the source. Cut-off read from the data, not from the text of the source: active = growth inhibition above about 70%; inactive = the rest.

Test: NCI Yeast Anticancer Drug Screen. Data for the sgs1 mgt1 strain (AID 161);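 note: 0% = growth of cultures given vehicle only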
Conditions: S. cerevisiae sgs1 mgt1 strain, at 50.0 µM, hits give high values
In short: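 Growth of a repair-deficient yeast mutant was monitored after compound treatment and expressed as inhibition relative to vehicle-treated cultures.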

SMILES | growth inhibition
COC1=CC(O)(CC(N)=O)c2ccccc2C1=O (stereo not given) | 10.6%
[N-]=[N+]=NC(=O)C1C(c2ccccc2)=C1c1ccccc1 | -0.2%
O=[N+]([O-])c1cc(Cl)ccc1NC(Nc1ccc(Cl)cc1[N+](=O)[O-])C(Cl)(Cl)Cl | 28.4%
Nc1nc2sc3ccccc3c(=O)n2n1 | 11.5%
CCOC(=O)c1ccc(NC(=O)Nc2cc(Cl)ncn2)cc1 | 9.15%
Cc1ccc(S(=O)(=O)NC2C(=O)c3ccccc3C(=O)C2n2ccnc2)cc1 (stereo not given) | 0.75%
N=c1c2ccccc2nc2oc3ccc(Cl)cc3n12 | -6.25%
Cc1c(-c2ccc(N)cc2)c(=O)oc2cc(O)ccc12 | -2.2%
CCCc1ccccc1[N+](=O)[O-] | -10.5%
Cc1cc2c(c(C(=O)NCC(=O)O)c1)Oc1c(cc(C)cc1C(=O)NCC(=O)O)S2 | -4.95%
O=C1NC(=O)[C@H]2C[C@H]3C(=O)NC(=O)[C@H]3[C@@H]12 | -6.9%
OCC(O)COCCCCCCCCCCCCCC1C=CCC1 (stereo not given) | -35%
CCCCN1CCSC1=S | 98.2% (active)
N=C(/C(=C/c1cccc2ccccc12)c1ccccc1)c1ccccc1 | 14.1%
COc1ccc2occc2c1 | -17.7%
C=CCN1/C(=C(\C#N)c2nc3ccccc3[nH]2)Sc2c1nc[nH]c2=O | -32%
Cc1ccc2c(ccc3nnc(C)n32)c1 | 4.65%
C=CCN1C(=O)/C(=C/c2ccc(OCC(=O)O)cc2)SC1=S | 0.05%
COc1c2c(cc3c1C1(O)Cc4ccc5c(c4C[N+]1(C)CC3)OCO5)OCO2 (stereo not given) | -5.3%
C=C1C(=O)OC2/C=C(\C)CC(O)/C=C(/C)CC(OC(=O)C(O)(CO)C(C)S)C12 (stereo not given) | -22.4%

SMILES | growth inhibition
CNC(=O)c1ccccc1C | -6.9%
N#CCCCCCCO | 11.4%
O=C(Nc1nccs1)Nc1cc(F)ccc1F | 21.5%
N#CC(c1ccc(Cl)cc1)c1cccc(C(C#N)c2ccc(Cl)cc2)n1 (stereo not given) | 38%
O=C1NC(=O)C2(CCC(O)C2)c2cc[n+]([O-])cc21 (stereo not given) | -13.6%
Cn1c(=O)c2c(nc(NCCOC(=S)S)n2C)n(C)c1=O | -10.3%
CCCC=Nc1ccccc1 | 14.5%
COC(=O)c1c(C)cc(OC)c(C/C=C(\C)CCCc2coc(C=C(C)C)c2)c1OC | 19%
BrC1=C(c2ccccc2)SC(Br)=C(c2ccccc2)S1 | 1.2%
Cc1ccc(NC(=O)/C=C2\CONC(c3ccccc3)=N2)cc1 | -8.3%
CCOC(=O)NN(C(=O)OCC)C(C(C)=O)c1ccccc1 (stereo not given) | -10.8%
O=c1[nH]c(=O)c2ncn(C3OC(CO)C(O)C3O)c2[nH]1.O=c1[nH]c(=O)c2ncn(C3OC(CO)C(O)C3O)c2[nH]1.[NH2-].[NH2-].[Pt+2] (stereo not given) | 41.7%
c1ccc(N=c2snc3scc(-c4ccccc4)n23)cc1 | 13.8%
COc1ccc([N+](=O)[O-])c2ncncc12 | 0.8%
O=[N+]([O-])c1cccc([I+]c2cccc([N+](=O)[O-])c2)c1 | 97.7% (active)
O=C(Cc1cccc(CC(=O)c2ccccc2)n1)c1ccccc1 | 18.5%
c1ccc2c(c1)NC1(CCCCC1)S2 | 39.5%
O=C1OC(c2ccc(O)c(-c3ccccc3)c2)(c2ccc(O)c(-c3ccccc3)c2)c2c(Cl)c(Cl)c(Cl)c(Cl)c21 | 19.1%
CC(=O)Oc1c(C)n(C(C)=O)c2cc(Cl)ccc12 | 15.3%
CCN(CC)c1ccc2cc(-c3nc4ccccc4n3C)c(=O)oc2c1 | 2.2%
